Measurements published in the supplement of paper PMC9023506.
Structures can show the parent of a compound that is named as a salt.

These compounds were tested on Danio rerio larvae (5 dpf) (assay: startle response to 20-s acoustic pulses, difference vs DMSO (percentage points (treated minus DMSO)); higher = more of the behaviour than the DMSO vehicle control). Conditions: 10 µM; exposure time: 3 h pre-incubation + 3 h imaging.
Procedure: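 5-dpf wild-type zebrafish larvae were imaged in 96-well plates. They were treated with 190 Tocris FDA-approved drugs at 10 µM (1 µl/ml DMSO) for 3 h before and 3 h during imaging at 28.5 °C, 48 larvae per drug. Automated image analysis gave % time moving and optomotor responses. Values are drug group mean minus DMSO vehicle mean (n=844), in percentage points, for 10 behaviours.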

| SMILES | startle response to 20-s acoustic pulses |
| --- | --- |
| O=c1[nH]c2ccccc2n1C1CCN(CCCC(c2ccc(F)cc2)c2ccc(F)cc2)CC1 [Pimozide] | 2.42 |
| C=C1C[C@@H]2[C@H](CC[C@]3(C)C(=O)CC[C@@H]23)[C@@]2(C)C=CC(=O)C=C12 [Exemestane] | 2.55 |
| CN1C[C@H](C(=O)N[C@]2(C)O[C@@]3(O)[C@@H]4CCCN4C(=O)[C@H](Cc4ccccc4)N3C2=O)C[C@@H]2c3cccc4[nH]cc(c34)C[C@H]21 [Dihydroergotamine mesylate] | 5.17 |
| CC[C@@H](C(N)=O)N1CCCC1=O [Levetiracetam] | 1.64 |
| COc1cc2c(cc1OC)C1CC(=O)C(CC(C)C)CN1CC2 (configuration not stated) [Tetrabenazine] | -5.81 |
| COc1ccc(C(CN(C)C)C2(O)CCCCC2)cc1 (configuration not stated) [Venlafaxine hydrochloride] | -5.93 |
| Cc1cccc([C@H](C)c2c[nH]cn2)c1C [Dexmedetomidine hydrochloride] | 6.09 |
| N[C@@H]1C[C@H]1c1ccccc1 [Tranylcypromine hydrochloride] | -9.81 |
| CCN(C)C(=O)Oc1cccc([C@H](C)N(C)C)c1 [Rivastigmine tartrate] | 5.58 |
| CC(O)(CS(=O)(=O)c1ccc(F)cc1)C(=O)Nc1ccc(C#N)c(C(F)(F)F)c1 (configuration not stated) [Bicalutamide] | 0.332 |
| CC(C)C[C@H]1C(=O)N2CCC[C@H]2[C@]2(O)O[C@](NC(=O)[C@@H]3C=C4c5cccc6[nH]c(Br)c(c56)C[C@H]4N(C)C3)(C(C)C)C(=O)N12 [Bromocriptine mesylate] | -8.49 |
| C=CCN1C[C@H](C(=O)N(CCCN(C)C)C(=O)NCC)C[C@@H]2c3cccc4[nH]cc(c34)C[C@H]21 [Cabergoline] | -8.7 |
